This is an account of results in the supplement of paper PMC8728848.

Holding throughout (assay): glycan array binding signal (z-score within array); higher = stronger binding
What all share (conditions): glycan notation: IUPAC condensed, linker removed

The target in one experiment is Fuc(a1-2)Gal(b1-4)GlcNAc. The method, boiled down:
(§1)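 Columns mapping to the same glycan were averaged after glycan names were converted to IUPAC-condensed notation. The data come from 3228 arrays in the Consortium for Functional Glycomics database, limited to those with an available protein sequence. Binding is reported as a within-array Z-score averaged across arrays of one protein sequence and across linkers.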

For the next experiment, the target named is Fuc(a1-2)[Gal(a1-3)]Gal. The method, boiled down: as §1
The target of another experiment is Fuc(b1-3)GlcNAc. The method, boiled down:
as §1

Experiment [1] deals with Gal(a1-3)[Gal(a1-4)]Gal(b1-4)GlcNAc. Put shortly: as §1
Experiment [2] addresses Gal(b1-3)[Neu5Ac(a2-6)]GalNAc. Put shortly: as §1
For experiment [3], the target named is Gal(b1-4)GlcNAc(b1-3)Gal(b1-4)GlcNAc. Put shortly:
as §1

The next experiment addresses GlcNAc(b1-3)Gal. Put shortly:
as §1

Another experiment addresses GlcNAc(b1-3)Gal(b1-4)Glc. The method, boiled down:
as §1

For experiment [4], the target named is GlcNAc(b1-3)[GlcNAc(b1-6)]Gal(b1-4)GlcNAc. The method, boiled down: as §1
The target in experiment [5] is GlcNAc(b1-3)[GlcNAc(b1-6)]GalNAc. Put shortly:
as §1

The target of experiment [6] is GlcNAc(b1-4)[GlcNAc(b1-6)]GalNAc. The method, boiled down: as §1
Experiment [7] addresses Neu5Ac(a2-3)Gal(b1-3)GalNAc(b1-3)Gal(a1-4)Gal(b1-4)Glc. Put shortly: as §1
The target in experiment [8] is Neu5Ac(a2-3)Gal(b1-3)GalNAc(b1-3)Gal(b1-4)GlcNAc. Put shortly:
as §1

Experiment [9] concerns the target Neu5Ac(a2-3)Gal(b1-4)GlcNAc. Put shortly:
as §1

In the next experiment the target is Neu5Ac(a2-3)GalNAc. Put shortly: as §1

This is one part of a sample in which the strongest signals are shown more often than they occur.

B1: F17dG (Escherichia coli), Q47199 (protein)
chain: MTNFYKVFLAVFILVCCNISQAAVSFIGSTENDVGPSPGSYSRTHAMDNLPFVYNTGNNIGYQNANVWRISKGFCVGLDGKVDLPVVGSLDGQSIYGLTEEVGLLIWMGDTNYSRGTAMSGNSWENVFSGWCVGANTASTQGLSVRVTPVILKRNSSARYSVQKTSIGSIRMRPYNGSSAGSVQTTVNFSLNPFTLNDTVTSCRLLTPSAVNVSLAAISAGQLPSSGDEVVAGTTSLKLQCDAGVTVWATLTDATTPSNRSDILTLTGASTATGVGLRIYKNTDSTPLKFGPDSPVKGNENQWQLSTGTETSPSVRLYVKYVNTGEGINPGTVNGISTFTFSYQ
As to B1, the “glycan array binding signal (z-score)” value with Fuc(a1-2)Gal(b1-4)GlcNAc is -0.185; with Fuc(a1-2)[Gal(a1-3)]Gal, -0.276; with Fuc(b1-3)GlcNAc, -0.225; in experiment [1], -0.399; in [2], -0.194; in experiment [3], -0.287. For the same molecule, the “glycan array binding signal (z-score)” value with GlcNAc(b1-3)Gal was 4.56; in the experiment with GlcNAc(b1-3)Gal(b1-4)Glc, 5.88; in [4] it was 5.46; in experiment [5], 6.17; in experiment [6], -0.009; in experiment [7], -0.399. Moreover, the “glycan array binding signal (z-score)” value was -0.204 in experiment [8], -0.354 in experiment [9] and -0.327 with Neu5Ac(a2-3)GalNAc.
